Hit rate of the full screen: of about 300,000 compounds, about 5,400 (1.8%) were called active. Roughly 28% stayed inconclusive and do not appear here. The call rests on the fitted dose curve; tested in HEK293 cells. The list comes from a sample in which actives are over-represented; it also holds similar structures and randomly drawn compounds. A call without a number means that no potency is given here.

We go through 103 compounds from PubChem BioAssay AID540276 (National Center for Advancing Translational Sciences (NCATS), 2011).
Potency means the concentration at half of the fitted maximal effect.

A short description of the assay: qHTS for inhibitors of binding or entry into cells for Marburg Virus. To be noted: Marburg virus pseudotyped entry inhibition, cell reporter; series mostly up to 37.8 µM.
On to `COCCn1nnnc1C(c1cc2ccc(OC)cc2[nH]c1=O)N1CCc2ccccc2C1` (stereo not drawn), for which the Potency entry is “inactive”.
The figure for `CCN(CCCNC(=O)c1cc2c(=O)n(CC)c3ccccc3c2s1)Cc1ccccc1` is 4.47 µM (active).
The entry for `Cc1cc(F)ccc1NC(=S)NCCc1ccccc1` is “inactive”.
As for `Cc1ccc(Nc2c3c(nc4ccccc24)CCC3)cc1`, the Potency was 11.2 µM (active).
In the case of `Cc1ccc(CS(=O)Cc2ccc(C(=O)N3CCOCC3)o2)cc1` (stereo not drawn) it was “inactive”; in that of `Cc1ccc(C(=O)NNC(=O)c2ccncc2)cc1S(=O)(=O)N1CCCCC1`, “inactive”; in that of `CCCCn1c(N)c(N(Cc2ccccc2OC)C(=O)COc2cc(C)ccc2Cl)c(=O)[nH]c1=O`, “inactive”.
The entry for `COc1ccc(NC(=O)CN2C(=O)C(c3ccccc3)=NC23CCCCCC3)cc1OC` is “inactive”; for `O=C(COC(=O)c1ccc(Br)o1)NC12CC3CC(CC(C3)C1)C2` it is “inactive”; for `C/C(Cl)=C\Cn1c(Nc2cccc(C)c2)nc2c1c(=O)n(C)c(=O)n2C` it is 11.6 µM (active).
The entry for `COc1ccccc1S(=O)(=O)c1c(C)cc(C)[nH]c1=O` is “inactive”; for `O=C(OCC(=O)N1CCCCCC1)c1ccc(Br)c(S(=O)(=O)N2CCOCC2)c1` it is “inactive”.
For the compound `O=[N+]([O-])c1ccc2oc(-c3cccc(O)c3)nc2c1`, the Potency entry was “inactive”.
The entry for `Cc1cccnc1CCNC(=O)C1CCC(=O)N(Cc2cccc(F)c2)C1` (stereo not drawn) is “inactive”; for `COc1ccc(-c2nn(-c3ccccc3)cc2/C=N/Nc2ccccn2)cc1OC` it is 13 µM (active); for `Cn1c(CNC(=O)C(C)(C)C)nc2ccccc21` it is “inactive”.
In the case of `COC(=O)C(C)Sc1nc2c(c(=O)n(C)c(=O)n2C)n1Cc1cccc(C)c1` (stereo not drawn) it was “inactive”; in that of `O=C(N/N=C/C=C/c1ccco1)c1cccs1`, “inactive”; in that of `CNC(=O)C1CC(=O)N(c2ccc(OCC(=O)Nc3ccccc3C)cc2)C1` (stereo not drawn), “inactive”.
On to `O=C1NC(=O)C(CCc2ccccc2)(c2ccccc2)N1` (stereo not drawn), for which the Potency result was “inactive”.
In the case of `COc1cc(OC)cc(C(=O)Nc2nnc(SCC(=O)NCC3CCCO3)s2)c1` (stereo not drawn) it was “inactive”; in that of `CCc1ccc(NC(=O)C(=O)NNC(=O)c2cccs2)cc1`, “inactive”.
In the case of `Cc1c(C(=O)NCCN2CCOCC2)sc2nc(-c3ccc(F)cc3)cn12`, the Potency entry is “inactive”.
`CN1CCN(C(=O)C(=O)c2cn(CC(=O)N3CCCC3)c3ccccc23)CC1`: the Potency entry was “inactive”.
In the case of `FC(F)(F)Oc1ccc(NC(=S)NCc2ccccc2)cc1` it was 11.2 µM (active); in that of `CN(C)C(=O)c1ccc(NC(=O)c2ccccc2-c2ccccc2)cc1`, “inactive”.
The entry for `CCCc1cc(=O)[nH]c(SCC(=O)Nc2ccc(C(=O)Nc3ccccc3OC)cc2)n1` is “inactive”; for `Cc1cc(S(=O)(=O)NCC(C)C)ccc1OCC(=O)NC1CC1` it is “inactive”.
The entry for `COc1cc(-c2cc(C(=O)OCC(=O)Nc3ccc4c(c3)OCO4)c3ccccc3n2)cc(OC)c1OC` is “inactive”; for `CN1CCN(c2ccc([N+](=O)[O-])c(Sc3nc4ccccc4[nH]3)c2)CC1` it is “inactive”; for `Cc1nc(N)nc(Cl)c1CCC1OCCO1` it is “inactive”.
For the compound `Cc1cc(C)nc(N/N=C/c2ccncc2)n1`, the Potency entry was “inactive”.
The entry for `COc1ccccc1NC(=O)N(O)C1(C#N)CCCCC1` is “inactive”.
In the case of `CCCN1CCN(C(=O)CCCNC(=O)c2ccc(Cl)cc2)CC1` it was “inactive”; in that of `O=[N+]([O-])c1ccccc1OCCCCN1CCCCC1`, “inactive”; in that of `Cc1ccccc1NC(=O)Cc1nnc(SCC(=O)N2CCN(c3ccccc3)CC2)n1C`, “inactive”.
In the case of `c1ccc2c(c1)CSc1sccc1C2=C1CCNCC1` it was 6.51 µM (active); in that of `COc1cc(C)ccc1OCC(=O)OCC(=O)c1ccc[nH]1`, “inactive”.
As to `Cc1ccc(-c2nnc(-c3ccc(NC(=O)c4cccs4)cc3)o2)cc1`, the Potency was 11.6 µM (active).
In the case of `COc1ccc(CCNC(=O)c2c(C)nn(-c3ccccc3)c2Cl)cc1` it was “inactive”.
For `COc1ccc(C)cc1N(CC(=O)N1CCCC1)S(=O)(=O)c1ccccc1`, the Potency entry is “inactive”.
The figure for `O=C(OC12CC3CC(CC(C3)C1)C2)c1ccc(NCc2cc(O)ccc2O)cc1` is 4.47 µM (active); for `COc1ccc(/C=N/S(=O)(=O)c2ccccc2)cc1OC` it is “inactive”; for `COc1ccc(S(=O)(=O)N2CCN(CC(=O)N3c4ccccc4CC3C)CC2)cc1OC` (stereo not drawn) it is “inactive”.
In the case of `CCc1nnc(NC(=O)C2CCN(C(=O)c3ccccc3C)CC2)s1`, the Potency result is “inactive”.
In the case of `COc1ccc(-n2cc(CNC3CCOCC3)c(-c3cccc(F)c3)n2)cc1` it was 11.2 µM (active).
In the case of `OC(CNC1CCCCC1)c1ccccc1` (stereo not drawn) it was “inactive”.
The entry for `Cc1cc(C)c(C)c(S(=O)(=O)Nc2cccnc2)c1C` is “inactive”; for `COc1cc(C(=O)NCC(=O)NCCSc2ccc(Br)cc2)cc(OC)c1OC` it is “inactive”.
In the case of `C/C(=N\NC(=O)C1(C)CC1(Br)Br)c1ccc(C)cc1C` (stereo not drawn), the Potency result was “inactive”.
The entry for `Cc1ccc(S(=O)(=O)N(C)C)cc1NC(=O)C1Cc2ccccc2CN1C(=O)c1ccco1` (stereo not drawn) is “inactive”.
The entry for `COc1ccc2nc(/N=C(\N)NC(=O)Nc3ccccc3)nc(C)c2c1` is “inactive”; for `Cc1ccc(Nc2nc(-c3ccc(O)cc3O)cs2)nc1` it is 4.47 µM (active).
`O=C(Nc1nnc(-c2ccccc2)o1)c1cccc(S(=O)(=O)N2CCOCC2)c1`: the Potency was 12.6 µM (active).
The entry for `O=C(C/C(=N\O)c1ccccc1O)C(F)F` is “inactive”.
In the case of `Cc1noc(COc2ccccc2OCC(O)CNC(C)(C)C)n1` (stereo not drawn) it was “inactive”; in that of `O=C(COC(=O)c1c2c(nc3ccccc13)/C(=C\c1cccs1)CCC2)Nc1ccccc1Cl`, “inactive”.
As for `CC(=O)c1ccc(NC(=O)C(C)OC(=O)c2ccc(NS(=O)(=O)c3ccc4[nH]c(=O)[nH]c4c3)cc2)cc1` (stereo not drawn), the Potency entry is “inactive”.
The figure for `COc1cc(/C=N/NC(=O)c2ccccc2)ccc1OS(=O)(=O)c1ccccc1` is 9.2 µM (active).
The entry for `CCN(CC)CCn1c2ccc(Cl)cc2c2nc(C)sc21` is “inactive”; for `CC(=O)C1=C(C)NC(C)=C(C(C)=O)C1c1cn(-c2ccccc2)nc1-c1cccs1` it is “inactive”.
In the case of `COc1ccc(CCn2ccc(O)c(Cc3ccc(Cl)cc3Cl)c2=O)cc1OC` it was 3.98 µM (active); in that of `Cc1ccc2nc(C)cc(N/N=C/c3ccc(F)cc3)c2c1`, “inactive”.
As for `Cc1nc(CN(C)C(=O)CC2C(=O)NCCN2Cc2ccc(F)cc2)cs1` (stereo not drawn), the Potency entry is “inactive”.
In the case of `CCC(C(=O)OCCN(CC)CC)c1ccccc1` (stereo not drawn) it was “inactive”; in that of `C#CCOCCOCCOCCNc1nc(N2CCN(C(=O)Cn3cc(CCO)nn3)CC2)nc(N2CCN(C(=O)Cn3cc(CCCN=C(N)N)nn3)CC2)n1`, “inactive”; in that of `CCOc1ccccc1-c1nc(CN2CCC(C(=O)N3CCOCC3)CC2)c(C)o1`, “inactive”.
The entry for `CCN1CCN(C(=O)c2ccc(CN(c3ccc(C)c(C)c3)S(C)(=O)=O)cc2)CC1` is “inactive”; for `Cc1nn(-c2ccccc2)c(C)c1NC(=O)COc1ccc(Cl)cc1Cl` it is 11.6 µM (active); for `COc1cnn(-c2ccc([N+](=O)[O-])cc2)c(=O)c1Cl` it is “inactive”.
The entry for `CCOc1ccc(C(=O)NCC(=O)N2CCCCCCC2)cc1OCC` is “inactive”.
As for `COc1ccc(-c2csc3ncnc(N4CCN(S(=O)(=O)c5ccccc5C#N)CC4)c23)cc1`, the Potency entry is “inactive”.
In the case of `COc1ccc(CCC(=O)Nc2ccc(Cl)c(S(=O)(=O)N3CCOCC3)c2)cc1OC` it was 6.31 µM (active).
The entry for `O=C(NCc1nnc(SCC(=O)N2CCCCCC2)o1)c1ccc(F)cc1` is “inactive”.
In the case of `CCN1CCc2c(C#N)c(NCc3ccccc3)nc(NCCO)c2C1` it was “inactive”; in that of `O=C(Nc1cccc(NC(=O)c2ccc(Br)cc2)c1)c1ccccc1`, “inactive”.
In the case of `COCCOC(=O)C1=C(C)NC(=O)CC1c1cc2c(cc1Br)OCO2` (stereo not drawn), the Potency result is “inactive”.
The entry for `CCOc1cc(C)c(S(=O)(=O)NCc2ccccn2)cc1C` is “inactive”; for `CCOc1cc(N2CCOCC2)c(OCC)cc1NC(=O)COc1cccc(Cl)c1` it is “inactive”; for `CCNC(=O)CCc1nc(-c2ccc(C(C)(C)C)cc2)no1` it is 8.91 µM (active).
In the case of `CC(C)Oc1ccc(Oc2ccc(C(F)(F)F)cn2)cc1` it was “inactive”.
For the compound `COc1ccc(S(=O)(=O)Nc2ccc(S(=O)(=O)N3CCCCC3)cc2)cc1OC`, the Potency result is “inactive”.
The entry for `Cn1c(N)c(C(=O)COC(=O)/C=C/c2cccc(C(F)(F)F)c2)c(=O)n(C)c1=O` is “inactive”.
In the case of `CCCCc1nc2cc(C(=O)NCCc3cnn(C)c3)ccc2o1` it was “inactive”; in that of `CCOc1cc(CNCc2ccccn2)ccc1OCC(=O)NC(C)(C)C`, 7.08 µM (active).
`c1ccc2cc(OCCN3CCCC3)ccc2c1`: the Potency result is “inactive”.
The figure for `Cc1ccc2nc(C)c3c(c2c1)N(c1ccccc1)CC3` is 5.62 µM (active); for `Cc1cc(NC(=O)CCN2CCN(Cc3ccccc3)CC2)ccc1Br` it is “inactive”.
In the case of `O=C(/C=C/c1ccccc1)c1ccccc1O` it was “inactive”; in that of `Cc1ccc2c(c1)N(CC(=O)NCC1CCCO1)C(=O)CO2` (stereo not drawn), “inactive”.
The entry for `Cc1ccc(C(c2nnnn2C(C)(C)C)N2CCc3ccccc3C2)cc1` (stereo not drawn) is “inactive”; for `CCOC(=O)N/N=C1\C[C@@H](O)[C@@H](O)[C@@H]2[C@@H]3C(=O)N(C4CCCCC4)C(=O)[C@@H]3CC[C@@H]12` it is “inactive”.
On to `COc1ccc(CCn2nnnc2C(c2ccccc2)N2CCN(C)CC2)cc1OC` (stereo not drawn), for which the Potency result was “inactive”.
The entry for `CCOc1cc(N2CCOCC2)c(OCC)cc1NC(=O)COC(=O)[C@H](Cc1c[nH]c2ccccc12)NC(C)=O` is “inactive”; for `CCN(CC)c1ccc(/C=N/Nc2nc(C)cc(=O)[nH]2)cc1` it is “inactive”.
The figure for `Cc1cc(-c2n[nH]c(=S)n2/N=C/C(Br)=C/c2ccccc2)n[nH]1` is 10 µM (active); for `CCS(=O)(=O)Nc1ccc(C(=O)NCCSc2ccccc2)cc1` it is “inactive”.
The entry for `CCOc1ccc(CCNC(=O)Cn2nc(CC)n3c(cc4sc(CC)cc43)c2=O)cc1OCC` is “inactive”; for `CC(NC(=O)Cn1cc(C(F)(F)F)cc(Cl)c1=O)c1ccccc1` (stereo not drawn) it is “inactive”.
For `COC(=O)c1sc2ncccc2c1OCc1ccc(Cl)cc1Cl`, the Potency entry is “inactive”.
On to `COc1ccc([C@H]2C(C#N)=C(N)Oc3n[nH]c(C)c32)cc1CSc1ccccn1`, for which the Potency result is “inactive”.
The entry for `COc1ccccc1CNC(=O)[C@@H]1CCCN1C(=O)[C@@H]1Cc2ccccc2CN1C(=O)OC(C)(C)C` is “inactive”.
The entry for `CCC(=O)Oc1cccc(C(=O)Nc2ccc(-c3nnc(-c4ccco4)o3)cc2)c1` is “inactive”.
